In assay [1] the target is Glucocorticoid receptor (Homo sapiens) (UniProt P04150). Kind of assay: qHTS assay for small molecule antagonists of glucocorticoid receptor signaling (AID 588533; active means well fitted inhibition curve with a large enough effect in the signal ratio, with a control signal flat, not every such curve was filed as active; the % refers to the signal ratio;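 further: cells stimulated with 2 nM dexamethasone as agonist; on the % scale 0 is the no-effect control and ±100 the full control effect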). An outline of the steps:
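Antagonist-mode qHTS: compound titrations added to GRE-bla HeLa cells, then dexamethasone 2 nM final; 18 h, 37 C. CCF4 FRET fluorescence normalized to dexamethasone and DMSO; IC50 from Hill fit.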
On the technique in general: In qHTS, concentration-response curves come from the screen itself.

Assay [2] has as its target Peroxisome proliferator-activated receptor delta (Homo sapiens) (UniProt Q03181). The assay can be described thus: qHTS assay for small molecule agonists of peroxisome proliferator-activated receptor delta signaling (AID 588534).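 Further: 0% = DMSO basal wells and 100% = positive control agonist at 10 µM.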 In a few lines:
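Agonist-mode beta-lactamase reporter readout (CCF4 dye, 2 h at RT) after 18 h at 37 °C exposure to a titration; Hill-equation fitting gave EC50 and maximal response.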

Assay [3] addresses Vitamin D3 receptor (Homo sapiens) (UniProt P11473). The assay can be described thus: qHTS assay for small molecule antagonists of vitamin D receptor signaling (AID 588541).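 Further: receptor activated by calcitriol during compound treatment; series mostly up to about 77 µM; on the % scale 0 is the no-effect control and ±100 the full control effect.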 An outline of the steps: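 Antagonist-mode beta-lactamase reporter assay: HEK293T VDR-UAS-bla cells were exposed to titrated compound alongside 1-alpha,25-dihydroxyvitamin D3 at 3 nM final for 16 h. Values were normalized to the 50 nM agonist control and DMSO basal, with IC50 and efficacy from Hill equation fits.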

Assay [4] shares this target. The assay can be described thus: qHTS assay for small molecule agonists of vitamin D receptor signaling (AID 588543).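 Further: 0% = DMSO basal and 100% = reference agonist control.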 In a few lines: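 Measured: β-lactamase reporter activity (CCF4, 405 nm excitation, 460/530 nm emission) in HEK293T VDR-UAS-bla cells after 16 h compound exposure at 37 °C. Normalization against 50 nM 1α,25-dihydroxyvitamin D3 and DMSO; Hill-fit EC50.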

Assay [5] deals with Retinoic acid receptor RXR-alpha (Homo sapiens) (UniProt P19793). Kind of assay: qHTS assay for small molecule agonists of retinoid X receptor alpha signaling (AID 588544).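 On activation: 0% = DMSO basal wells and 100% = reference agonist.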
Retinoic acid receptor RXR-alpha (Homo sapiens), sequence (P19793 whole entry, looked up): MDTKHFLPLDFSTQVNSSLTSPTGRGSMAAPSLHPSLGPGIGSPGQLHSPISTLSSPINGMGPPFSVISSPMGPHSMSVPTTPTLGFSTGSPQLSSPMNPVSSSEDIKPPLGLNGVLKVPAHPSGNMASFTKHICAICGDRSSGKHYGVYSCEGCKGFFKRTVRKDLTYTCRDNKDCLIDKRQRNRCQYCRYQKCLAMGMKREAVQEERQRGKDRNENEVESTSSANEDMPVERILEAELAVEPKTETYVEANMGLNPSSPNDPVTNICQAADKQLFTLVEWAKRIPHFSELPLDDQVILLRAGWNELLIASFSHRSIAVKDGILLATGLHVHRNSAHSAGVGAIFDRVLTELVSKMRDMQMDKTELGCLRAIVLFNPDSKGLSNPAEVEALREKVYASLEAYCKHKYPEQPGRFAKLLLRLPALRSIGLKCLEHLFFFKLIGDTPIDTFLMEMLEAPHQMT
The target in assay [6] is Thyroid hormone receptor beta (Homo sapiens) (UniProt P10828). Kind of assay: qHTS assay for small molecule agonists of thyroid hormone receptor beta signaling (AID 588545).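 Further: 0% = DMSO only and 100% = 10 nM T3.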 An outline of the steps:
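Stimulation of a TR-driven beta-lactamase reporter was quantified in GripTite HEK 293 cells. Compound series ran for 18 hrs; curves were normalized to T3 and DMSO controls and fitted to yield EC50.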

The nature of assay [7]: qHTS assay for small molecule antagonists of retinoid X receptor alpha signaling (AID 588546; active means well fitted inhibition curve with a large enough effect in the signal ratio, with a control signal flat, not every such curve was filed as active; the % refers to the signal ratio;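 further: cells stimulated with 9-cis-retinoic acid as agonist; on the % scale 0 is the no-effect control and ±100 the full control effect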). The note with it: HEK293T RXRa-UAS-bla, beta-lactamase ratio, antagonist mode; measured here: W530 green channel, cytotoxicity proxy. In a few lines:
(§1)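 Beta-lactamase reporter inhibition, read as CCF4 fluorescence ratio (ex 405, em 460/530 nm) after 2 h at RT. HEK293T UAS-bla cells, 2500/well, were stimulated with 9-cis-RA at 500 or 100 nM final alongside test compound for 18 h at 37 C.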

The target in assay [8] is Retinoic acid receptor RXR-alpha (Homo sapiens) (UniProt P19793). The assay is described as above. The note with it: HEK293T RXRa-UAS-bla, beta-lactamase ratio, antagonist mode. In a few lines:
as §1

For assay [9], the target named is Thyroid hormone receptor beta (Homo sapiens) (UniProt P10828). Kind of assay: qHTS assay for small molecule antagonists of thyroid hormone receptor beta signaling (AID 588547; active means well fitted inhibition curve with a large enough effect in the signal ratio, with a control signal flat, not every such curve was filed as active; the % refers to the signal ratio;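 further: cells stimulated with 0.4 nM T3 agonist during compound exposure; series mostly up to about 77 µM; on the % scale 0 is the no-effect control and ±100 the full control effect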). The note with it: TR-UAS-bla HEK293, beta-lactamase ratio, antagonist mode, 18 h. In a few lines: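 Inhibition of T3-driven (0.4nM final) beta-lactamase reporter activity was measured over 0.59 nM to 92 uM compound after 18 h at 37 C. The cells were GripTite HEK293 TR-UAS-bla in charcoal/dextran-stripped serum, with CCF4 ratio read-out and IC50 from Hill fits.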
Thyroid hormone receptor beta (Homo sapiens), sequence (P10828 whole entry, looked up): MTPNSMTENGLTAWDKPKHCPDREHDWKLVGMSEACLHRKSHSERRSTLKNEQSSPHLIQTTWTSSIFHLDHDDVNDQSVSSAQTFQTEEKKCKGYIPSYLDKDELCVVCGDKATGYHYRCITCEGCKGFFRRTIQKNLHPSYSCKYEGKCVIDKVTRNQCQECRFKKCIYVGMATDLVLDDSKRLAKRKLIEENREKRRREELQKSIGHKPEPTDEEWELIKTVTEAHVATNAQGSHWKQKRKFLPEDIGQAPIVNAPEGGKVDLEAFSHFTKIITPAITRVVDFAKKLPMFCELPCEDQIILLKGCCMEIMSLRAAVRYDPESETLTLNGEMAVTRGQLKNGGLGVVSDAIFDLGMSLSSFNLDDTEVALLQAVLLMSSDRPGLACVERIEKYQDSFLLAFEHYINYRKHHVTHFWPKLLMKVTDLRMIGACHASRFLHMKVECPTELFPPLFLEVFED

A short description of assay [10]: qHTS assay for small molecule activators of the p53 signaling pathway (AID 651743; active means well fitted activation curve with a large enough effect in the signal ratio, not every such curve was filed as active; the % refers to the signal ratio; further: series mostly up to about 92 µM; % of control where 0% means no effect). The note with it: HCT-116 p53RE-bla, beta-lactamase FRET ratio, 16 h; activation: stronger effect = higher value. In a few lines:
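After 16 hours compound treatment at 37 C, HCT-116 cells stably expressing p53RE-driven beta-lactamase were loaded with LiveBLAzer B/G FRET substrate for 2 hours at room temperature. Fluorescence intensity served as the p53 activation read-out.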

The nature of assay [11]: qHTS assay for small molecule activators of the nuclear factor-kappa B (NF-kB) signaling pathway (AID 651749; active means well fitted activation curve with a large enough effect in the signal ratio; the % refers to the signal ratio; further: series mostly up to about 77 µM; % of control where 0% means no effect). Particulars: NF-kB-bla ME-180 cells, beta-lactamase FRET ratio, 16 h; activation: stronger effect = higher value. An outline of the steps: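 Activation measured after 16 hr compound treatment at 37C, 5% CO2, of 2,000 ME-180 cells/well stably expressing an NF-kB response element–driven beta-lactamase reporter, via FRET-disruption fluorescence.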

The nature of assay [12]: qHTS assay for environmental chemicals that activate the Aryl hydrocarbon Receptor (AhR) signaling pathway (AID 651777; active means well fitted curve in the direction sought with a large enough effect; an effect the other way counts as inactive or inconclusive; further: % of control where 0% means no effect; nearly all actives have a fitted effect of over 15% in size). The note with it: 1A2-DRE human hepatoma cells, luciferase, 24 h; activation: stronger effect = higher value. In a few lines:
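Quantitative HTS in stably transfected human liver-derived cells whose luciferase gene sits downstream of the CYP1A2 promoter and dioxin response element. After 24 hr exposure at 37 C, One-Glo luminescence was measured.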

For assay [13], the target named is Peroxisome proliferator-activated receptor alpha (Homo sapiens) (UniProt Q07869). The assay can be described thus: qHTS assay for small molecule agonists of the peroxisome proliferator-activated receptor alpha (PPARalpha) signaling pathway (AID 651778; active means well fitted curve in the direction sought with a large enough effect; an effect the other way counts as inactive or inconclusive; further: % of control where 0% means no effect). The note with it: PathHunter PPARalpha complementation, chemiluminescence, 6 h; max response: stronger effect = higher value. An outline of the steps: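 Chemiluminescence from complemented enzyme reported PPARalpha activation in cells after 6 hr of compound treatment at 37 C. The detection reagent was incubated for 60 min at room temperature, and compounds were scored as agonists.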
Peroxisome proliferator-activated receptor alpha (Homo sapiens), sequence (Q07869 whole entry, looked up): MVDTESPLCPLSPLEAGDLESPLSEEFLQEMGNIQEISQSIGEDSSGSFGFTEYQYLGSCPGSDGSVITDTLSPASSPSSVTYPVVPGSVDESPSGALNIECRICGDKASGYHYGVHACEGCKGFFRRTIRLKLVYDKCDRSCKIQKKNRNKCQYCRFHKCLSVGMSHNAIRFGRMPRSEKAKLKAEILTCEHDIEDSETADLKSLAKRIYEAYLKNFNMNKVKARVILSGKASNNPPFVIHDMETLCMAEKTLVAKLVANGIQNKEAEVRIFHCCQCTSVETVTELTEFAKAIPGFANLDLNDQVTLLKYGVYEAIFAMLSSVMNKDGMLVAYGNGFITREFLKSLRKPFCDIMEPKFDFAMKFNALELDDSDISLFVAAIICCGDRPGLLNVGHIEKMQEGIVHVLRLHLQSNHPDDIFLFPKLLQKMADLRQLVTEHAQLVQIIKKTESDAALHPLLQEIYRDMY

A short description of assay [14]: qHTS assay for small molecule agonists of the antioxidant response element (ARE) signaling pathway measured by Nrf2-dependant transcriptional activity (AID 720636; active means well fitted curve in the direction sought with a large enough effect in the repeat runs; an effect the other way counts as inactive or inconclusive; further: potency means the concentration at half of the fitted maximal effect; on activation: % of control where 0% means no effect). An outline of the steps:
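Quantitative HTS format in HepG2 cells stably expressing an ARE-luciferase reporter; 16 hr compound treatment at 37 C, luciferase signal detected with ONE-Glo.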

A short description of assay [15]: qHTS assay for cell viability of HEK293 cells (AID 743288; active means well fitted curve in the direction sought with a large enough effect; an effect the other way counts as inactive or inconclusive; further: on the % scale 0 is the no-effect control and ±100 the full control effect; nearly all actives have a fitted effect of over 50% in size). Particulars: ATP luminescence (CellTiter-Glo), 18 h; max response: stronger effect = lower value. An outline of the steps:
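HEK293, 18 h, 37 C, ATP luminescence. Cells at 2,000/well were allowed at least 5 h to settle before dosing; CellTiter-Glo developed 30 min at RT.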

Assay [16] has as its target Glucocorticoid receptor (Homo sapiens) (UniProt P04150). The assay can be described thus: qHTS assay for small molecule agonists of glucocorticoid receptor signaling (AID 588532; active means well fitted curve in the direction sought with a large enough effect in the signal ratio, with a control signal flat; the % refers to the signal ratio;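 further: 100% = dexamethasone at 0.1 µM and 0% = DMSO only wells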). Particulars: HeLa MMTV-bla, beta-lactamase ratio, agonist, 18 h; activation: stronger effect = higher value, percent of dexamethasone control, DMSO zero. In a few lines: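 Quantitative HTS using CellSensor MMTV-bla HeLa cells in charcoal/dextran-treated serum; compounds tested up to 92 uM. After 18 h at 37 C, CCF4 dye reported reporter induction.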

The target of assay [17] is Peroxisome proliferator-activated receptor gamma (Homo sapiens) (UniProt P37231). Kind of assay: qHTS assay for small molecule agonists of peroxisome proliferator-activated receptor gamma signaling (AID 588536; active means well fitted curve in the direction sought with a large enough effect in the signal ratio, with a control signal flat, not every such curve was filed as active; the % refers to the signal ratio;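 further: 0% = DMSO basal wells and 100% = rosiglitazone at 2 µM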). An outline of the steps: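 This is an agonist-mode beta-lactamase reporter assay in HEK293 PPAR-gamma-UAS-bla cells with 1% charcoal/dextran FBS. Compound titrations ran 16 h at 37 C before CCF4 detection. EC50 and efficacy are Hill fits scaled to 2 uM rosiglitazone (100%) and DMSO basal.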
Peroxisome proliferator-activated receptor gamma (Homo sapiens), sequence (P37231 whole entry, looked up): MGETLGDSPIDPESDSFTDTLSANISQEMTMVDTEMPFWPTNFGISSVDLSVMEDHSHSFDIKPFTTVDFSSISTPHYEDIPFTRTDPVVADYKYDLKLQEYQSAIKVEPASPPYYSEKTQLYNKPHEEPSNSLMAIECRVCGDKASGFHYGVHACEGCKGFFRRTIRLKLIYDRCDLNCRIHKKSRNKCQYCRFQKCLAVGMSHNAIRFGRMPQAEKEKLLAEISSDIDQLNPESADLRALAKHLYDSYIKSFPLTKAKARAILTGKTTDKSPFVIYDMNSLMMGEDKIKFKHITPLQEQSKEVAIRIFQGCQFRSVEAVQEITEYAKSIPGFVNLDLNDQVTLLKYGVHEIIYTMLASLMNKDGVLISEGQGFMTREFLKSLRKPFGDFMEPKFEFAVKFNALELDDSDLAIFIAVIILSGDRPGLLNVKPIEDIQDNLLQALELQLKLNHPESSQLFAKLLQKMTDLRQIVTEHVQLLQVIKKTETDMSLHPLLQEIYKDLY

Assay [18] has the same target. The assay can be described thus: qHTS assay for small molecule antagonists of peroxisome proliferator-activated receptor gamma signaling (AID 588537; active means well fitted inhibition curve with a large enough effect in the signal ratio, with a control signal flat, not every such curve was filed as active; the % refers to the signal ratio;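 further: reporter cells co-stimulated with 50 nM rosiglitazone agonist during compound treatment; % of control where 0% means no effect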). An outline of the steps:
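Antagonist-mode β-lactamase reporter screen run as a titration series. HEK293 PPARγ-UAS-bla cells are stimulated with rosiglitazone (50 nM final) for 16 h, then CCF4 is read at 460/530 nm. Data are scaled between DMSO and rosiglitazone and fitted to the Hill equation.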

The nature of assay [19]: qHTS assay for small molecule agonists of retinoid X receptor alpha signaling (AID 588544).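 On activation: 0% = DMSO basal wells and 100% = reference agonist.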 Particulars: HEK293T RXRa-UAS-bla, beta-lactamase reporter, 18 h; 530 nm emission.
Assay [20] is described as follows: qHTS assay for small molecule agonists of the antioxidant response element (ARE) signaling pathway (AID 651741; active means well fitted activation curve with a large enough effect in the signal ratio; the % refers to the signal ratio; further: potency means the concentration at half of the fitted maximal effect; on activation: % of control where 0% means no effect). In a few lines: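 Beta-lactamase reporter under ARE control in HepG2 cells, 2,000 per well, was induced by 16 h compound treatment at 37 C. Read-out was fluorescence from LiveBLAzer B/G FRET substrate after 2 h at room temperature.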
Assay [21] is described as follows: qHTS assay for small molecule agonists of the antioxidant response element (ARE) signaling pathway measured by Nrf2-dependant transcriptional activity - cell viability counter screen (AID 720653; active means well fitted curve in the direction sought with a large enough effect in the repeat runs; an effect the other way counts as inactive or inconclusive; further: on the % scale 0 is the no-effect control and ±100 the full control effect). The note with it: ARE-bla HepG2 viability, CellTiter-Glo ATP luminescence, 16 h; max response: stronger effect = lower value. In a few lines:
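Cytotoxicity counter screen: intracellular ATP quantified by CellTiter-Glo luminescence in the same ARE-bla HepG2 plates, after 16 h compound exposure and a 2 h beta-lactamase substrate step.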

The nature of assay [22]: qHTS assay for cell viability of the p53RE-bla HCT-116 cell line (AID 743292; active means well fitted curve in the direction sought with a large enough effect; an effect the other way counts as inactive or inconclusive; further: on the % scale 0 is the no-effect control and ±100 the full control effect; nearly all actives have a fitted effect of over 55% in size). In a few lines: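 Viability of compound-treated p53RE-bla HCT-116 cells is taken from ATP-dependent luciferase luminescence. Treatment lasts 16 h at 37 C after a 5 h settling period; detection follows 30 min at room temperature.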
Assay [23] deals with Nuclear receptor subfamily 1 group I member 2 (Rattus norvegicus) (UniProt Q9R1A7). Kind of assay: qHTS assay for small molecule activators of the rat pregnane X receptor (rPXR) signaling pathway (AID 651751; call rule not given here; further: 0% is about no effect). The note with it: rPXR reporter cells, luciferase (One-Glo), 24 h.
Nuclear receptor subfamily 1 group I member 2 (Rattus norvegicus), sequence (Q9R1A7 whole entry, looked up): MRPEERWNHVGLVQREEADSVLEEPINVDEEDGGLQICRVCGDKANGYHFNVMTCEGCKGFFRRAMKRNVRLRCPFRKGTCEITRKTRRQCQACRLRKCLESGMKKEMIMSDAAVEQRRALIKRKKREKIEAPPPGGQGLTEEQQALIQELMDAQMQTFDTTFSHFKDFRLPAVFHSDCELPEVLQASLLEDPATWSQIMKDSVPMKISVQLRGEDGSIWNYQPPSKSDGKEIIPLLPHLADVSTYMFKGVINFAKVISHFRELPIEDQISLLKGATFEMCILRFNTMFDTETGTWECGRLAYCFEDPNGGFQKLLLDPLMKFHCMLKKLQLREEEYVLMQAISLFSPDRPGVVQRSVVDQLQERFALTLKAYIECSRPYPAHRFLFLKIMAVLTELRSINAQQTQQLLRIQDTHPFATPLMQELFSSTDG
A short description of assay [24]: qHTS assay for small molecule activators of the human pregnane X receptor (PXR) signaling pathway (AID 720659; call rule not given here; further: 0% is about no effect).

SMILES strings stand for the structures. “And” between values parts separate entries of the source, which are not always exact repeats. Equal values may be shown once. Records with an inconclusive call do not appear. The source made the active and inactive calls. Unless noted, the call rests on the fitted dose curve.

Glucocorticoid receptor (Homo sapiens), sequence (P04150 whole entry, looked up): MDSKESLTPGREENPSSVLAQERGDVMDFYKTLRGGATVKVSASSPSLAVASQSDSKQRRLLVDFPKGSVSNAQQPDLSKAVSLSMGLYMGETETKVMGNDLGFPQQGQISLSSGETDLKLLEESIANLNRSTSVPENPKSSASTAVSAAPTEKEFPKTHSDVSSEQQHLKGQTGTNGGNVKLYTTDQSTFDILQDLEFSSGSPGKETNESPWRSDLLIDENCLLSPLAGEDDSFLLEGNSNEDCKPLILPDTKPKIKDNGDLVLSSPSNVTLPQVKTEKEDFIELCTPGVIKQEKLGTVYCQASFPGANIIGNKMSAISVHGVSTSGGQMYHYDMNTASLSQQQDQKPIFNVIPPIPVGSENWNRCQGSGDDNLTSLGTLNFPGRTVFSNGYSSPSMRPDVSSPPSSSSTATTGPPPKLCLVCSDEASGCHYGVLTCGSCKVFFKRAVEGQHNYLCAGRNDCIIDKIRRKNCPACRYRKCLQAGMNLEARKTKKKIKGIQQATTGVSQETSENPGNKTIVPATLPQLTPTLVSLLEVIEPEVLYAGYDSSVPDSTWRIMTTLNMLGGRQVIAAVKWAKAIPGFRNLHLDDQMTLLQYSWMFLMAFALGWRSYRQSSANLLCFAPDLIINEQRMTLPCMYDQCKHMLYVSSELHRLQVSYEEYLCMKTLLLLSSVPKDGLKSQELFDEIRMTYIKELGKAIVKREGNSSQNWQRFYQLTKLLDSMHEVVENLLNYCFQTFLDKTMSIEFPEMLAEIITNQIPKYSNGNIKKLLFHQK
Vitamin D3 receptor (Homo sapiens), sequence (P11473 whole entry, looked up): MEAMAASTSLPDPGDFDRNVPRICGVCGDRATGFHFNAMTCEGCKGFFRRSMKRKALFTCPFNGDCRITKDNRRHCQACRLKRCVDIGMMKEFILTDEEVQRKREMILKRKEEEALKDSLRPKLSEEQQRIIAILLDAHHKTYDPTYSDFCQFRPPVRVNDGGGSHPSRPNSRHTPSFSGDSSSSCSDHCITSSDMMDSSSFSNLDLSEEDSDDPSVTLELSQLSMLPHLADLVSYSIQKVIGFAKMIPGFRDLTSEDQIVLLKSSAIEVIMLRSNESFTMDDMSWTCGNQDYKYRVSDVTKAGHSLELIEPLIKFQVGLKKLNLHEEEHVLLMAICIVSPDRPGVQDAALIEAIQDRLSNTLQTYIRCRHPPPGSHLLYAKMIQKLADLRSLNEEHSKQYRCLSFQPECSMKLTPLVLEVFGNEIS
Peroxisome proliferator-activated receptor delta (Homo sapiens), sequence (Q03181 whole entry, looked up): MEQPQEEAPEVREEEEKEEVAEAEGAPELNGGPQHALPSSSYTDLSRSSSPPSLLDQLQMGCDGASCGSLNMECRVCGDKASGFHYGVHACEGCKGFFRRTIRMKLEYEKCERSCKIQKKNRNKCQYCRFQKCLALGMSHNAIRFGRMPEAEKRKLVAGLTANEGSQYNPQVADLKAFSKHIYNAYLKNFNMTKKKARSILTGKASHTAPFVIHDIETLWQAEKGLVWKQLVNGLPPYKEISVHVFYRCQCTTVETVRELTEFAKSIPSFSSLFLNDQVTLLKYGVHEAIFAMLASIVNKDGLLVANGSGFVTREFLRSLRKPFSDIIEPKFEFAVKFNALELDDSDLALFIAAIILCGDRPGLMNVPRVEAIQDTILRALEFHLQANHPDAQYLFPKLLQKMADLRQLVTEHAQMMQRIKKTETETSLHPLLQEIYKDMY

Turning to `C#CC(C)(C)NC(=O)c1cc(Cl)cc(Cl)c1`, the Potency entry in assay [1], in [3], in [5], in assay [6] and in [14] was “inactive” throughout. Further, the result in [2] and in assay [4] was inactive. For the same molecule, the max response in [7] is -11.2%; in [8] it was -9.81% (inactive); in assay [13], 7.64% (inactive); in assay [15], 5.07% (inactive). Further, in [9], the activity change % (negative = inhibition) was 3.53% (inactive). In addition, the activation in [10] was -3.76% (inactive); in [11], -1.42% (inactive); in assay [12], -1.14% (inactive).
As to `COc1cc(OC)nc(Sc2cccc(Cl)c2C(=O)O)n1`, the activation in [16] was 5.02% (inactive); in assay [10], -0.496% (inactive). For the same molecule, the Potency result in assay [1], in [17], in assay [18], in [3], in [5] and in [6] was “inactive” throughout. Also, the Potency entry in assay [20], in [14] and in [22] was “inactive” throughout. Further, the molecule was called inactive in assay [4] and in [24]. Further, the max response is -16.4% in assay [19]; -2.85% in assay [7]; -5.7% (inactive) in [8]; -1.08% (inactive) in [13]; -2.11% (inactive) in [21]; -8.52% (inactive) in assay [15]. In assay [23], the max response is 3.18% (inactive). Moreover, the activity change % (negative = inhibition) in [9] was 6.23% (inactive).
With `Cc1ncc[nH]1`, the molecule was called inactive in assay [2].
As for `S=C([S-])NCCNC(=S)[S-].[Mn+2]`, the activation in [16] is -3.05% (inactive). Moreover, the Potency in [20] is 30.6 µM (active) and 27.3 µM (active); in assay [14], 61.1 µM (active).

Values taken from PubChem BioAssay (NCATS).
